According to PubChem BioAssay AID1578 (Sanford-Burnham Center for Chemical Genomics, 2009):
The campaign covered roughly 290,000 compounds. About 3,000 (1%) were called active. No stated cut-off is given here; in the data, active means inhibition mostly above about 36% (no sharp cut-off); inactive means mostly below about 34%. The list comes from a sample in which actives are over-represented; it also holds similar structures and randomly drawn compounds.

Assay: inhibition of NOD1-driven NF-kB reporter – cell-based, luminescence, uHTS, primary screen (AID 1578);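 further: HEK-293T reporter cells stimulated with the NOD1 agonist gamma-tri-DAP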
Conditions: NOD1-driven NF-kB luciferase reporter cells, at 4 µM, hits give high values
For `CN(C)C(=O)CN1CCN(c2nc3nonc3nc2N2CCCCC2)CC1`, the inhibition was -28.9% (inactive). In the case of `COc1ccc(C(=O)NNC(=O)Nc2ccc(Cl)cc2)cc1`, the inhibition is reported as 91.6% (active). In the case of `COc1cc(C2C(C#N)=C(N)N(c3cccnc3)C3=C2C(=O)CC(C)(C)C3)ccc1O` (stereo not given), the inhibition is reported as 9.6% (inactive). With `CCC(=O)Nc1nc2nc(-c3ccccc3)cc(=O)n2[nH]1` the inhibition was 0.3% (inactive). In the case of `[O-]/[N+](=C/c1ccc(F)cc1)c1ccc(Cl)cc1`, the inhibition is reported as -85.9% (inactive). For `Cc1cc(C2=NNC(=NC3CC3)SC2)c(C)n1-c1ccccc1`, the inhibition was 98.3% (active). For `O=C(C1=NNCC1c1ccc(Cl)cc1)C1CO1` (stereo not given), the inhibition was 88.4% (active). For `O=C(O)c1cccc(Oc2ccc([N+](=O)[O-])cc2)c1`, the inhibition was -8.3% (inactive). For `CC(=O)c1ccc(NC(=O)Nc2ccc3c(c2)nc(C)n3C)cc1`, the inhibition was -18.8% (inactive). With `CC(C)[C@H](NC(=O)N1CCn2c1nc1ccccc12)C(=O)N[C@H](C(=O)O)c1ccccc1` the inhibition was 68.4% (active). For `NS(=O)(=O)c1ccc(CCNC(=O)c2cc(-c3cc(Cl)ccc3O)n[nH]2)cc1`, the inhibition was -5.8% (inactive). With `Nc1cc(-c2cccc(Br)c2)nn1Cc1ccccc1` the inhibition was -9.7% (inactive). With `OCCN1CCN(c2ncnc3ccc(Br)cc23)CC1` the inhibition was 66.7% (active). For `O=C(CN1C(=O)c2ccccc2C1=O)Nc1cc([N+](=O)[O-])ccc1O`, the inhibition was -38.7% (inactive). For `O=C(NC(N1CCOCC1)C(Cl)(Cl)Cl)c1ccc(F)cc1` (stereo not given), the inhibition was -23.2% (inactive). For `COc1ccc(-c2nc3ccccn3c2NCc2ccc3c(c2)OCO3)cc1`, the inhibition was -27.1% (inactive). With `COc1ccc(-n2c(-c3ccc(Br)cc3)c[n+]3c2CCc2ccccc2-3)cc1` the inhibition was 13.3% (inactive). For `COc1cc(OC)c(NC2c3ccccc3C(=O)N2c2cc(C)ccn2)cc1Cl` (stereo not given), the inhibition was -37.7% (inactive). In the case of `CCOc1cc(/C=C2\COc3ccccc3C2=O)cc(Br)c1OCC(=O)N(C)C`, the inhibition is reported as 54.9% (active). In the case of `O=C(Cc1cccs1)NNC(=S)NCc1ccco1`, the inhibition is reported as -26.1% (inactive). For `CC(C)C(=O)Nc1ccc(Cl)cc1-c1nc2ccccc2[nH]c1=O`, the inhibition was 34.6% (inactive). For `Cc1ccc(OCC(=O)Nc2ccc(N3CCN(C(=O)c4ccco4)CC3)cc2)cc1C`, the inhibition was -9.9% (inactive). For `CCCCS(=O)(=O)N1CCN(S(=O)(=O)c2ccc(Cl)s2)CC1`, the inhibition was -11% (inactive). With `C(=N\Nc1nc2ccccc2[nH]1)/c1c[nH]c2ccccc12` the inhibition was 34.5% (inactive). In the case of `Fc1ccc(CNCC2CCCO2)cc1` (stereo not given), the inhibition is reported as 2.2% (inactive). In the case of `CC12CN3CCN(CC(C3)C1(O)CN1CCOCC1)C2` (stereo not given), the inhibition is reported as -10.8% (inactive). In the case of `O=C1c2ccccc2C(=O)C12OC2c1ccc(Cl)cc1` (stereo not given), the inhibition is reported as 81.6% (active). In the case of `CC(=O)N1CCN(CC(=O)Nc2ccc([N+](=O)[O-])cc2Br)CC1`, the inhibition is reported as -29.7% (inactive). With `O=C(N/N=C\c1ccc(Cl)s1)C1COc2ccccc2O1` (stereo not given) the inhibition was -4.2% (inactive). For `COc1cc(/C=C2/C(=O)NN(c3ccc(Cl)c(Cl)c3)C2=O)cc([N+](=O)[O-])c1O`, the inhibition was 14.3% (inactive). In the case of `Cc1ccc(-c2nnn(CC(=O)N(CCN3CCOCC3)C(C(=O)NC(C)(C)C)c3ccc(C)o3)n2)cc1` (stereo not given), the inhibition is reported as -14.8% (inactive). With `O=C1/C(=C/c2cccnc2)CC/C1=C\c1cccnc1` the inhibition was 5.4% (inactive). For `COc1ccc(N=Cc2cccc(C)c2O)cc1Cl`, the inhibition was -10% (inactive). In the case of `O=C(O)CSCC(=O)NCc1csc2ccc(Cl)cc12`, the inhibition is reported as 0.3% (inactive). In the case of `COC(=O)c1ccc2c(c1)C(C)(C)C(/C=C/c1ccc(OC)c(OC)c1OC)=[N+]2C`, the inhibition is reported as -8.7% (inactive). With `NC(=O)CSc1nc2ccccc2c(=O)n1Cc1ccccc1` the inhibition was -16% (inactive). For `Cc1cc(C(=O)NC2CCCN(Cc3ccccc3F)C2)no1` (stereo not given), the inhibition was -19.1% (inactive). For `CC1=NN(C(=O)c2ccc(Cn3nc(C)c([N+](=O)[O-])c3C)o2)C(O)(C(F)(F)F)C1` (stereo not given), the inhibition was -21.3% (inactive). For `CC1CSc2ccccc2NC1=S` (stereo not given), the inhibition was -19.1% (inactive). For `COc1ccc(OC)c(N/C=C/C(=O)c2ccc(OC)c(OC)c2)c1`, the inhibition was -24.7% (inactive). For `COc1ccc(-c2csc(-c3[nH]cnc3N)n2)cc1`, the inhibition was -36.1% (inactive). In the case of `COc1ccc(CNc2cccc3[nH]c(C(F)(F)F)nc23)cc1OC`, the inhibition is reported as -14.9% (inactive). In the case of `Nc1ccc(Br)cc1C(NCC(=O)O)c1ccccc1` (stereo not given), the inhibition is reported as -19% (inactive). With `O=Cc1ccc(N2CCCC2)c([N+](=O)[O-])c1` the inhibition was -40.9% (inactive). In the case of `CCOC(=O)C1CCN(CC(O)COCc2ccc(Cl)cc2)CC1` (stereo not given), the inhibition is reported as -12.3% (inactive). With `O=C(COc1ccccc1Cl)NNC(=O)c1cc(S(=O)(=O)N2CCOCC2)ccc1N1CCCC1` the inhibition was -47.2% (inactive). In the case of `COc1ccc(C(C)=O)cc1CC(=O)Nc1ccccc1-c1ccccc1`, the inhibition is reported as -4.6% (inactive). For `CCC(NC(=O)c1cc(COc2ccc(OC)cc2Cl)on1)c1ccncc1` (stereo not given), the inhibition was -10.3% (inactive). With `CC1(C)CC(=O)c2sc(NS(=O)(=O)c3ccccc3)nc2C1` the inhibition was -13.7% (inactive). With `CC1(C)CC(=O)c2cc(N=C/C(C(=O)c3ccccc3)=C(\O)c3ccccc3)c(=O)oc2C1` the inhibition was -21.7% (inactive). For `O=C(O)C(=O)/C(=C\c1cccc2ccccc12)c1ccc2ccccc2n1`, the inhibition was 2.3% (inactive). In the case of `CN(C)c1ccc(/C=C/c2nc3ccccc3s2)cc1`, the inhibition is reported as -3.1% (inactive). For `COCC(=O)N(Cc1cc2cc(OC)ccc2[nH]c1=O)c1ccc(C)cc1`, the inhibition was -12.1% (inactive). With `COc1ccc(C=O)cc1Cn1ccnc1` the inhibition was -23% (inactive). For `O=C(CSc1cccc2cccnc12)N/N=C/c1cccnc1`, the inhibition was 80% (active). With `Oc1csc(Cc2nc(-c3ccc4ccccc4c3)cs2)n1` the inhibition was 4.6% (inactive). With `CC(C)(C)c1cc(CCC(=O)NCCc2ccccn2)cc(C(C)(C)C)c1O` the inhibition was -9.5% (inactive). For `Cc1cc(C)c(C#N)c(SCC(=O)c2cccs2)n1`, the inhibition was -63.4% (inactive). With `CCCCOc1cccc(C(=O)NC(=S)Nc2cccc(NC(=O)c3ccccc3Cl)c2)c1` the inhibition was -15.9% (inactive). With `CC(=O)c1c(C)[n+]([O-])c2ccc3c(non3O)c12` the inhibition was -20% (inactive). For `COc1ccc(NC(=S)Nc2ccccn2)cc1`, the inhibition was 6.6% (inactive). For `Cc1ccc(-c2csc(Nc3ccc(C(=O)O)cc3)[n+]2Cc2ccccc2)cc1`, the inhibition was 17.8% (inactive). In the case of `COc1cccc(/C=N/Nc2ccc([N+](=O)[O-])cc2)c1O`, the inhibition is reported as -2.8% (inactive). For `COc1ccc2c(c1OC)C(=O)N(c1ncn[nH]1)C2`, the inhibition was -15.4% (inactive). In the case of `COC(=O)Nc1ccc(S(=O)(=O)NC2CCS(=O)(=O)C2)cc1` (stereo not given), the inhibition is reported as -9.9% (inactive). In the case of `O=C(N/N=C/c1ccc(-c2ccccc2)o1)c1ccccc1O`, the inhibition is reported as -1.6% (inactive). With `COc1ccc(NC(=O)CSc2ccc(-c3sc(C)nc3C)nn2)cc1OC` the inhibition was -3.5% (inactive). With `COC(=O)C(=Cc1ccccc1[N+](=O)[O-])C(=O)OC` the inhibition was 28.4% (active). In the case of `O=C(CN1CCN(S(=O)(=O)c2ccc(Cl)cc2)CC1)c1ccc(O)c(O)c1`, the inhibition is reported as -30.9% (inactive). With `Cc1ccc(CNC(=O)C2CC3Cn4c(nc5cc(C)c(C)cc54)C3N2C)o1` (stereo not given) the inhibition was -2.6% (inactive). In the case of `COc1cnn(-c2ccc(C)cc2)c(=O)c1Cl`, the inhibition is reported as -22.7% (inactive). With `O=C(N/C(=C/c1ccc(Br)cc1)C(=O)N1CCCC1=O)c1ccco1` the inhibition was 63.5% (active). For `Cc1nc2sc(C(=O)c3ccccc3)c(N)c2c(C)c1C`, the inhibition was 27.9% (inactive). In the case of `C#Cc1ccc([C@@H]2C=C(C(=O)N3CCN(Cc4ccc5c(c4)OCO5)CC3)O[C@H](OCCCCO)C2)cc1`, the inhibition is reported as -5.3% (inactive). For `COc1ccc(NC(=O)Cc2c(F)c(F)c(F)c(F)c2F)cc1OC`, the inhibition was 2.8% (inactive). For `Cc1cccc(Nc2nc(N)nc(CN3CCC(C)CC3)n2)c1C`, the inhibition was -38.2% (inactive). In the case of `O=C(O)CCCCCNCc1ccncc1`, the inhibition is reported as -8% (inactive). With `O=C(NCc1ccco1)C(Cc1ccccc1)N1C(=O)C2C3C=CC(C3)C2C1=O` (stereo not given) the inhibition was 1.7% (inactive). For `CCOC(=O)c1cc2c(ccn2C)n1CC(=O)N1C(C)CCCC1C` (stereo not given), the inhibition was 5.8% (inactive). In the case of `O=[N+]([O-])c1cccc(-c2nc3ccccc3s/c2=N/O)c1`, the inhibition is reported as 2.3% (inactive). In the case of `COc1ccccc1CNC(=O)c1ccoc1C`, the inhibition is reported as 47.6% (active). With `CCOC(=O)CS(=O)(=O)c1nc(-c2ccccc2)cc(C(F)(F)F)n1` the inhibition was 69.2% (active). For `CC(C)(C)C1=CC(=O)C(N2CCOCC2)=CC1=O`, the inhibition was 3.6% (inactive). With `c1ccc(C(c2nnnn2C2CCCC2)N2CCN(c3nc4ccccc4s3)CC2)cc1` (stereo not given) the inhibition was 8.2% (inactive). In the case of `CCC1CCCCN1S(=O)(=O)c1ccc(NC(=O)c2cccs2)cc1` (stereo not given), the inhibition is reported as -29.4% (inactive). In the case of `O=C(Cn1nnc2ccccc21)N/N=C\c1cccs1`, the inhibition is reported as -35.5% (inactive). For `COc1cccc(NC(=O)Nc2nc(SC(C)(C)C)ns2)c1`, the inhibition was 40.2% (inactive). In the case of `COc1cc(S(=O)(=O)n2nc(C)cc2C)ccc1Cl`, the inhibition is reported as -30.9% (inactive). For `O=C(Nc1ccccc1)NC1CS(=O)(=O)CC1O` (stereo not given), the inhibition was -16.3% (inactive). In the case of `O=C(CSc1nc2cccnc2n1Cc1ccccc1)NCc1ccco1`, the inhibition is reported as 8.8% (inactive). In the case of `O=C(C(=O)N1CCOCC1)c1cn(CCOc2ccccc2)c2ccccc12`, the inhibition is reported as 1% (inactive). For `C=C(C(=O)O)C1CCC2(C)CCCC(C)(O)C2C1` (stereo not given), the inhibition was -0.6% (inactive). With `CCOC(=O)c1c(COc2ccccc2)oc2ccc(O)cc12` the inhibition was 0% (inactive). For `CCOc1ccc(/C=N/n2c(C)nc3ccccc3c2=O)cc1`, the inhibition was -12.3% (inactive). With `O=CNCc1nc2ccccc2n1CCc1ccccc1` the inhibition was 66% (active). In the case of `CCOC(=O)C1(CCc2ccccc2)CCN(C(=O)CCn2cnnn2)CC1`, the inhibition is reported as -48% (inactive). With `CCOC(=O)Cn1c(C)c(Br)c(COC)c(C#N)c1=O` the inhibition was -13.2% (inactive). With `COc1cc2[nH]c(=O)n(CCC(=O)NCc3cccnc3)c(=O)c2cc1OC` the inhibition was -17.4% (inactive). In the case of `CCSc1n[nH]c2nc3c(c(=O)n12)C1(CCCCC1)Cc1ccccc1-3`, the inhibition is reported as -13.1% (inactive). In the case of `O=C(Nc1ccc(Cc2ccncc2)cc1)c1ccc(S(=O)(=O)N2CCOCC2)cc1`, the inhibition is reported as 31.5% (inactive).
